FBW7 activator: activators of human E3 ligase FBW7; Q969H0; AlphaScreen FBW7–phospho-cyclin E peptide binding, activator screen; normalized activity (activation), % at 26.1 µM; 0.13% of 650,000 active; in the data active means normalized activity above about 1.9%;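 further: purified mutant Fbw7 with reduced substrate affinity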
GPR151 activ: human GPR151 activation | Q8TDV0 | PathHunter beta-arrestin GPR151 cells, luminescence | activation, % at 11.2 µM | 1% of 650,000 active; in the data active means activation above about 4.9%;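 further: 0% = median of compound wells and 100% = cells with positive control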
MITF inh: blocks human microphthalmia-associated transcription factor. inhibition, % at 2.6 µM. AlphaScreen MITF homodimerization, bead proximity signal. O75030. 0.91% of 650,000 active; in the data active means inhibition above about 50%;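 further: 0% = vehicle wells with protein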
Target sequence (O75030 whole entry, looked up): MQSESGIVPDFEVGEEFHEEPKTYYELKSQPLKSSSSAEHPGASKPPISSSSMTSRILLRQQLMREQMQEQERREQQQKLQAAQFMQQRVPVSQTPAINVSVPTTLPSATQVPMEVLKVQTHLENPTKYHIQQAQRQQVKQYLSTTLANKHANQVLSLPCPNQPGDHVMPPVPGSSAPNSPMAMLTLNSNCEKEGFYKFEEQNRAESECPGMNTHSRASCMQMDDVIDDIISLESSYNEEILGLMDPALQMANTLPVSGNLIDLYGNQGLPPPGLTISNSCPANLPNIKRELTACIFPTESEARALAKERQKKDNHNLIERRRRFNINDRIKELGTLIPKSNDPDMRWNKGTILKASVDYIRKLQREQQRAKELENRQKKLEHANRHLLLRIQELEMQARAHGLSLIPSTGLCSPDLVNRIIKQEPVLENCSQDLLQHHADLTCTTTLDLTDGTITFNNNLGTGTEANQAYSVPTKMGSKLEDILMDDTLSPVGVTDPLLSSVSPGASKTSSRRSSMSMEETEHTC
TEAD-YAP block: TEAD-YAP interaction inhibition; HEK-TIYL cells, TEAD-Gal4/YAP UAS-luciferase luminescence; inhibition, % at 9.12 µM; 1.4% of 640,000 active; AID 1259422; in the data active means inhibition above about 32%;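 further: 0% = median of test compound wells and 100% = reference inhibitor wells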
Starred values were filed as active, the others as inactive. Compounds with a hit are over-represented: about 3.5% of the library has one in this group of screens.

`COc1cccc(-c2cc(C(=O)Nc3cccc(O)c3)no2)c1` gave FBW7 activator 0, GPR151 activ -2, MITF inh -3 and TEAD-YAP block 89*.
For Cc1cn2c(=O)c(C(=O)N(C)CC(=O)N(C)C)cnc2s1 the results were FBW7 activator 0, GPR151 activ -1, MITF inh -1 and TEAD-YAP block 2.
For CCN(CC)c1ccc2cc(S(=O)(=O)c3ccc(F)cc3)c(=O)oc2c1 the results were FBW7 activator 2.1*, GPR151 activ -1, MITF inh -32 and TEAD-YAP block -17.
Screening COc1ccc(-c2nc(Nc3ccccc3)c3ncn(-c4ccccc4)c3n2)cn1 returned FBW7 activator 0, GPR151 activ 0, MITF inh 0 and TEAD-YAP block -6.
Screening CC(C)=CC(=O)N1CCC(Oc2ccc(C(=O)NCCc3ccccc3)cc2)CC1 returned FBW7 activator 0, GPR151 activ -1, MITF inh 2 and TEAD-YAP block -7.
Screening Cc1ccc(-n2c3c(cc(C(=O)Nc4ccccc4F)c2=O)C(=O)CC(C)(C)C3)cc1 returned FBW7 activator 0, GPR151 activ 1, MITF inh -6 and TEAD-YAP block -8.
`CCNc1nc(NCC)nc(-n2nc(C)cc2C)n1` gave FBW7 activator 0, GPR151 activ 3, MITF inh -2 and TEAD-YAP block 53*.
CCOC(=O)c1ccc(N2C(=O)/C(=C\c3ccco3)C(C(=O)OC)=C2C)cc1 was read as FBW7 activator 0, GPR151 activ -1, MITF inh 67* and TEAD-YAP block 8.
CC1=NN(c2nc(-c3ccccc3)cs2)C(=O)C1C(c1ccccc1)C(C#N)C(N)=O (centres undefined) was read as FBW7 activator 1, GPR151 activ -1, MITF inh 24 and TEAD-YAP block 76*.
COCCNc1ccnc2c(-c3cccc(Cl)c3)cnn12 was read as FBW7 activator 0, GPR151 activ 0, MITF inh 11 and TEAD-YAP block -2.
`COc1cccc(C(=O)/C=C\Nc2ccc(Br)cc2)c1` gave FBW7 activator 0, GPR151 activ -9, MITF inh -14 and TEAD-YAP block 54*.
`COc1ccccc1C(=O)Nc1ccc2nc(SCC(=O)NCc3ccccc3)sc2c1` gave FBW7 activator 0, GPR151 activ 1, MITF inh 1 and TEAD-YAP block 52*.
Cn1c(=O)oc2cc(S(=O)(=O)N3CCCC(C(=O)Nc4ccccc4Cl)C3)ccc21 (centres undefined) was read as FBW7 activator 0, GPR151 activ -1, MITF inh 14 and TEAD-YAP block 4.
CCCCCOc1ccc(NC(=O)/C=C\C(=O)O)cc1 was read as FBW7 activator 0, GPR151 activ 0, MITF inh 10 and TEAD-YAP block -19.
For COc1ccc(C2C3=C(Nc4[nH]c(=O)[nH]c(=O)c42)c2ccccc2C3=O)cc1 (centres undefined) the results were FBW7 activator 0, GPR151 activ -2, MITF inh 21 and TEAD-YAP block 56*.
`Cc1cc(C(=O)NC(C)(C)C)ccc1[N+](=O)[O-]` gave FBW7 activator 0, GPR151 activ 1, MITF inh 8 and TEAD-YAP block 0.
CCOc1ccc(C(C)NC(=O)c2ccc(F)cc2)cc1 (centres undefined) was read as FBW7 activator 0, GPR151 activ -1, MITF inh 5 and TEAD-YAP block 0.
`CN(C(=O)c1nn2c(C(F)(F)F)cc(-c3ccco3)nc2c1Cl)C1CCCCC1` gave FBW7 activator 0, GPR151 activ 4, MITF inh 3 and TEAD-YAP block 8.
`c1nc(NCC2CCCCC2)c2ccsc2n1` gave FBW7 activator 0, GPR151 activ 0, MITF inh -9 and TEAD-YAP block 36*.
For CNC(=O)c1ccccc1Nc1cc(Nc2ccc3c(c2)CC(=O)N3)ncc1C(F)(F)F the results were FBW7 activator 0, GPR151 activ 0, MITF inh 16 and TEAD-YAP block 51*.
Screening N#Cc1c(NC(=O)c2cccc3ccccc23)sc2c1CCC2 returned FBW7 activator 0, GPR151 activ -1, MITF inh -11 and TEAD-YAP block 58*.
Screening O=C(Nc1ccc2scnc2c1)c1ccc2ccccc2c1 returned FBW7 activator 0, GPR151 activ -5, MITF inh 6 and TEAD-YAP block 66*.
Screening O=C(Nc1nc2ccccc2s1)c1ccc(Cl)cc1Cl returned FBW7 activator 0, GPR151 activ -8, MITF inh -7 and TEAD-YAP block 81*.
`Cc1ccc(S(=O)(=O)NCc2ccccc2)cc1C` gave FBW7 activator 0, GPR151 activ 2, MITF inh 8 and TEAD-YAP block -2.
